D1 potentiator = Potentiators of Human D1 Dopamine Receptor: qHTS | D(1A) dopamine receptor (Homo sapiens), P21728 | HEK293 TREx D1 cells, calcium flux, dopamine EC20 potentiation | potentiation, % at 10 µM | hit rate 0.036% among 360,000; in the data active = potentiation above about 30%; note: 0% is about no effect
D1 agonist = Allosteric Agonists of the Human D1 Dopamine Receptor: qHTS; D(1A) dopamine receptor (Homo sapiens), P21728; HEK293 T-REx D1 cells, calcium flux, agonist mode; activation, % at 2 µM; hit rate 1% among 360,000; AID 504660, 2011; in the data active = activation above about 30%; note: 0% is about no effect
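Inducible HEK293 T-REx D1 cells, force-coupled to calcium signalling, were plated at 4000 cells/well with tetracycline and held overnight at 30 C. After no-wash calcium dye loading, compound-evoked calcium rise over 180 s flagged agonists.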
D3 antag = qHTS of D3 Dopamine Receptor Antagonist: qHTS; D3R cells, DiscoveRx beta-arrestin luminescence, antagonist mode; stronger effect = lower value; max response, negative = inhibition, %; AID 652054, 2013; hit rate 2.5% among 360,000; D(3) dopamine receptor (Homo sapiens), P35462; in the data active = max response below about -50%; inconclusive = no clear call, values can overlap the other calls; note: % is set by controls: 0 for no effect and ±100 for the full control effect
Target sequence (P35462 whole entry, looked up): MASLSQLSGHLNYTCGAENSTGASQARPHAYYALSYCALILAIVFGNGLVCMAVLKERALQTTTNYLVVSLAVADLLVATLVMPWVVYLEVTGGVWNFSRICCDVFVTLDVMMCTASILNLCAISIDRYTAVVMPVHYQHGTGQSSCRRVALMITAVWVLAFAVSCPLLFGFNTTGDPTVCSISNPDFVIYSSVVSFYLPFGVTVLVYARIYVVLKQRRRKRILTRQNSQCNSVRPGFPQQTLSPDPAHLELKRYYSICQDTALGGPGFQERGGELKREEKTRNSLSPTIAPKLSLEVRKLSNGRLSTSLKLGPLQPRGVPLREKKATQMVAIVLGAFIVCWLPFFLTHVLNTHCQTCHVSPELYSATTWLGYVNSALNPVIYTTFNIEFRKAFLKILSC
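Cells expressing the human receptor were seeded at 1500 cells/well, incubated overnight at 37 degrees C in 5% CO2, then exposed to library compounds with dopamine controls for 90 minutes at 37 degrees C before luminescent detection.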
D1 antag = Antagonist of Human D 1 Dopamine Receptor: qHTS; activity change, negative = inhibition, % at 10 µM; hit rate 3.2% among 360,000; AID 504652, 2011; D(1A) dopamine receptor (Homo sapiens), P21728; HEK293 TREx D1 cells, calcium flux, dopamine EC80; stronger effect = lower value; in the data active = activity change below about -30%; note: % is set by controls: 0 for no effect and ±100 for the full control effect
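Tetracycline-induced HEK293 T-REx cells with force-coupled D1 receptor were loaded with a no-wash calcium dye. Compound was added after a 10 s baseline and read kinetically for 180 s; EC80 dopamine was then added and calcium flux followed another 180 s.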
D3 ag = qHTS of D3 Dopamine Receptor Agonist: qHTS. D(3) dopamine receptor (Homo sapiens), P35462. D3R DiscoveRx beta-arrestin cells, luminescence, 90 min. max activation, %. hit rate 0.58% among 410,000; in the data active = max activation above about 30%; note: 0% is about no effect
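Agonist-mode cell screen: cells plated at 1500/well and incubated overnight at 37 °C, then exposed to library compounds for 90 min at 37 °C. Detection reagent was added for 30–60 min at room temperature, and luminescence was read.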
The depositor's hits bear a star; ? = inconclusive; nt = no result shown. Only some compounds are listed: those with a hit (about 6.1% of all), similar ones and a draw of the others.

SMILES	D1 potentiator	D1 agonist	D3 antag	D1 antag	D3 ag
COc1cc(/C=C2/SC(=S)N(CC(=O)NC(C)(C)C)C2=O)cc(OC)c1OC	-5	5	18	-4	-4
Fc1ccc(-c2ccc(CNCCSc3nnnn3-c3ccccc3)o2)cc1	2	34*	nt	7	-22
CC(=O)Nc1ccc2nc3c(=O)n(C)c(=O)n(C)c3nc2c1	-3	34*	-13	-5	-9
CCC1Nc2ncnc(N3CCN(c4ccccn4)CC3)c2N(Cc2ccc(Cl)cc2)C1=O (centres undefined)	-10	-1	-104*	-7	-54
Cc1ccc(OCCCNC2CCCC2)cc1	-5	6	-14	10	-2
CC(C(=O)NCCCc1ccccc1)n1cccc1C(=O)c1ccccc1 (centres undefined)	-6	3	5	-15	16
COc1ccc(S(=O)(=O)Nc2ccccc2C(=O)N2CCOCC2)cc1C	1	0	6	0	-3
CCOc1ccc(CCNC(=O)COC(=O)COc2ccc(C#N)cc2)cc1OCC	1	4	4	-4	4
Cn1nnnc1Sc1ncnc2scc(-c3cccc(C#N)c3)c12	-3	1	nt	-1	nt
COc1cccc(-n2cc(C(=O)NCCc3ccc(C)cc3)c3ccccc3c2=O)c1	4	0	nt	-48*	4
Cc1ccc(-c2onc(C)c2C)cc1S(=O)(=O)NC1CCCCC1	-8	4	nt	-63*	-20
Cn1c(O)c(C2=c3ccccc3=NC2=O)sc1=Nc1ccc(Cl)cc1	15	5	-63*	3	-1
Oc1c(C=NCc2ccc(F)cc2)[nH]c2ccc(Br)c(Cl)c12	-2	5	nt	-6	nt
COc1ccc(CNC(=O)CCCc2cn(C)c3ccccc23)c(OC)c1	0	-5	nt	8	-11
Cc1ccc(CNC(=O)CSc2nc(=O)n3ccccc3n2)cc1	-2	4	-16	10	-7
Cc1cc(C)nc(N/N=C/C2=C(O)CC(c3ccc(F)cc3)CC2=O)n1 (centres undefined)	5	11	-121*	5	-26
COCCNC(=O)C1CCCN(C(=O)Cc2ccc(F)cc2)CC1 (centres undefined)	nt	nt	28	nt	10
Cc1cccc(C(=O)O/N=C(\N)CS(=O)(=O)c2ccccc2)c1	-1	2	4	-11	2
CCOc1cccc(/C=C/c2ccc3cccc(O)c3n2)c1OC	-1	7	-83*	3	-24
CC[N+](CC)(CCNC(=O)C(=O)NCC[N+](CC)(CC)Cc1ccccc1Cl)Cc1ccccc1Cl	nt	nt	nt	nt	3
CCNC(=O)C1(C)CCCN(C(=O)C2(c3ccc(Cl)cc3)CCCC2)C1 (centres undefined)	nt	nt	0	nt	-10
OC(COC(c1ccccc1)c1ccccc1)CN1CCN(c2ccccn2)CC1 (centres undefined)	-4	5	-9	-12	56*
CC(C)C[C@H]1COc2cccc(N(C)CCO)c2S(=O)(=O)N1	nt	nt	9	nt	-4
CC1(Cc2ccc(OC(F)(F)F)cc2)C(=O)Nc2ccc(OC(F)(F)F)cc21 (centres undefined)	nt	nt	0	nt	11
CCCCn1nc(C(=O)Oc2ccc3c(C)cc(=O)oc3c2)c2ccccc2c1=O	0	1	48	2	4
SMILES	D1 potentiator	D1 agonist	D3 antag	D1 antag	D3 ag
O=C(O)c1cccc2c1/C(=N/Nc1ccc([N+](=O)[O-])cc1[N+](=O)[O-])c1ccccc1-2	3	3	-54*	1	-6
CC(C)(C)c1ccc(OCCC(=O)Nc2ccc(N3CCOCC3)cc2N2CCOCC2)cc1	2	4	1	2	6
Cc1ccc(N(CC(=O)NCc2ccc(F)cc2)C(=O)c2snc(C(N)=O)c2N)cc1C	2	10	5	34	3
CC1=C(C(=O)N2CCOCC2)C(c2cc(C)ccc2C)NC(=S)N1 (centres undefined)	0	2	4	2	12
CCCCN(CC)Cc1ccc(CNC(=S)Nc2cccc(F)c2)o1	-9	34*	-25	-1	-16
CCOc1ccc(/C=N/NC(=O)c2nnn(-c3nonc3N)c2-c2cccs2)cc1	10	165*	-25	64	1
COc1cc(CN2CCC(Cc3ccccc3)CC2)c([N+](=O)[O-])cc1OC	2	3	21	14	0
Cn1c(CCN2CCN(c3ccccn3)CC2)nc2cc(NC(=O)COc3ccccc3)ccc21	-5	5	-13	-17	44*
COc1ccc(CNC(=O)c2cc3c(=O)n(Cc4ccco4)ccc3nc2C)cc1	-7	1	nt	-35*	24
CC1(C)Cc2c(sc3ncnc(NN)c23)CO1	-2	4	-2	-2	3
C/C(=C\c1ccccc1)CN1CCC(C(=O)N2CCC(C)CC2)CC1	-12	1	-26	-8	-11
CCCN(CCC)CCCNC(=O)c1ccc2c(c1)N(CC)C(=O)c1ccccc1S2=O (centres undefined)	-3	2	-93*	-6	-5
Cc1cc2c(s1)c1cnn(Cc3cccc([N+](=O)[O-])c3)c(=O)c1n2C	6	9	nt	-5	nt
CCOc1ccc(CCNC(=O)c2cn(-c3cccc(OC)c3)c(=O)c3ccccc23)cc1	-3	1	nt	-42*	14
CC(=O)C1=C(O)CCCC1=NCc1nc2ccccc2[nH]1	-7	7	-8	-34*	-3
O=C(NNC(=O)C1CCN(Cc2ccccc2)CC1)c1cccc(Cl)c1	-11	6	0	-62*	-4
Cc1c(NC(=O)CN2CCN(c3ccccc3)CC2)c(=O)n(-c2ccccc2)n1C	1	0	20	1	0
COc1ccc(C)cc1NC(=O)N1CCN(c2cc(-c3noc(C)n3)ccc2C)CC1	-3	0	nt	12	-5
C=CCSc1cc(C)nc2c(-c3ccc(Cl)cc3)c(C)nn12	4	3	20	9	38*
COc1ccc(S(=O)(=O)NC(C)C(=O)Nc2ccccc2F)cc1 (centres undefined)	1	4	-22	-3	4
Cc1ccc2nc(N(CCCN(C)C)C(=O)CN3C(=O)c4ccccc4C3=O)sc2c1	-15	44*	?	-20	-20
CCn1c(Cc2ccc(OC)cc2)nnc1SCC(=O)Nc1nc2ccccc2s1	-8	4	-22	-31*	3
O=C(N/C=C\c1ccccc1)NCc1ccc(Cl)cc1	-2	3	-15	-31*	-2
COc1cc(/C=C2/SC(=S)N(Cc3ccccc3)C2=O)cc(Cl)c1O	3	474*	29	-25	-5
